Experimental data published in PubChem BioAssay.
“And” between values parts separate entries of the source, which are not always exact repeats. Equal values may be shown once. More than one record can exist for a structure, and the calls need not agree. The source made the active and inactive calls.

Legend:
[1] = system: PRMT1 (protein arginine N-methyltransferase 1); assay: PRMT1 binders on small-molecule microarrays, primary screen, biochemical, small-molecule microarray, 635 nm fluorescence (AID 1088); conditions: small-molecule microarray binding, higher = more signal;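 note: binding of Prmt1 protein to compounds spotted on small-molecule microarray slides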
[2] = yeast growth modulation, basal conditions, primary screen, YJM789 clinical isolate, OD600, 24 h (AID 1089);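 note: growth of clinical yeast isolate S. cerevisiae YJM 789 seeded 1000 cells per well; test concentration not given here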; conditions: S. cerevisiae YJM789 growth, higher = more signal, called active from +8 up or from −8 down
[3] = fission yeast growth modulation, primary screen, strain 972, OD600, 24 h, no modulator (AID 1090);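 note: basal condition with compound alone and no growth modifier present; test concentration not given here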; conditions: S. pombe 972 growth, higher = more signal, called active from +8 up or from −8 down
[4] = S. cerevisiae growth modulation with rapamycin, primary screen, strain BY4716, OD600, 96 h (AID 1091); conditions: higher = more signal, called active from +8 up or from −8 down; note: test concentration not given here
[5] = target: Torsin-1A-interacting protein 2 (Homo sapiens) (UniProt Q8NFQ8); assay: LULL1 binders on small-molecule microarray, primary screen, cell lysate, human LULL1 lysate, 635/667 nm fluorescence (AID 1092); conditions: hLULL1 lysate binding, 635 nm fluorescence, higher = more signal;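 note: probe is lysate of COS7 cells overexpressing human LULL1; score merges per-feature 667 nm fluorescence with signal-to-noise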
[6] = E. coli growth modulation, two-sided OD650, primary screen, E. coli filamentation project, strain DRC41, 24 h (AID 1093); conditions: OD650, 24 h, higher = more signal, called active from +8 up or from −8 down;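 note: MC1000 strain lacking acrAB efflux and sulA so SOS filamentation is blocked; test concentration not given here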
[7] = small-molecule microarray binders of probe aLefty2, primary screen, biochemical, biotinylated probe, 635/667 nm fluorescence (AID 1094); conditions: higher = more signal;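 note: score merges spot fluorescence near 667 nm with spot signal-to-noise ratio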
[8] = system: Noggin (protein binding on small-molecule microarray); assay: Noggin binders on small-molecule microarray, primary screen, biochemical, 635/667 nm fluorescence (AID 1095); conditions: 635 nm fluorescence, higher = more signal;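 note: score merges 667 nm feature fluorescence with signal to noise over triplicate slides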
[9] = target: Neurogenic locus notch homolog protein 3 (Homo sapiens) (UniProt Q9UM47); assay: NOTCH3 binders on small-molecule microarray, primary screen, biochemical, 635/667 nm fluorescence (AID 1096); conditions: NOTCH3 binding, 635 nm fluorescence, higher = more signal
[10] = small-molecule microarray binders of probe aEGFR, primary screen, biochemical, biotinylated probe, 635/667 nm fluorescence (AID 1097); conditions: higher = more signal;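 note: probe is a biotinylated anti-EGFR antibody binding compounds printed on slides; score combines fluorescence near 667 nm and signal to noise of each spot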
[11] = system: Plasmodium falciparum Sir2 (PF13_0152, Sir2A); assay: pfSir2 binders on small-molecule microarrays, primary screen, biochemical, small-molecule microarray, 635 nm fluorescence (AID 1098); conditions: small-molecule microarray binding, fluorescence 635 nm; higher = more signal;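 note: score merges spot fluorescence intensity with its signal-to-noise ratio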
[12] = small-molecule microarray binders of probe aDKK1, primary screen, biochemical, biotinylated probe, 635/667 nm fluorescence (AID 1099); conditions: higher = more signal;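 note: score merges 667nm spot fluorescence with signal to noise across triplicate slides; reference of the scale not given here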
[13] = small-molecule microarray binders of probe aCHRDL2, primary screen, biochemical, biotinylated probe, 635/667 nm fluorescence (AID 1100); conditions: higher = more signal
[14] = splicing luciferase reporter signal modulators, primary screen, spliceosome inhibition project, cell-based, HEK293, splice +/- reporter (AID 1101); conditions: luminescence, 24 h, higher = more signal, called active from +8 up or from −8 down;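 note: HEK293 cells carrying a splicing-competent luciferase reporter gene; test concentration not given here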
[15] = target: Fibroblast growth factor 10 (Homo sapiens) (UniProt O15520); assay: FGF10 binders on small-molecule microarrays, primary screen, biochemical, small-molecule microarray, 635 nm fluorescence (AID 1102); conditions: FGF10 binding, fluorescence 635 nm, higher = more signal
[16] = system: glycogen synthase kinase-3 (GSK3A per assay name; protocol says GSK3B); assay: GSK3 binders on small-molecule microarrays, primary screen, biochemical, small-molecule microarray, 635 nm fluorescence, GSK3A (AID 1103); conditions: small-molecule microarray binding, fluorescence 635 nm; higher = more signal; note: the record names both GSK3A and GSK3B
[17] = target: Epidermal growth factor receptor (Homo sapiens) (UniProt P00533); assay: EGFR binders on small-molecule microarrays, primary screen, biochemical, small-molecule microarray, 635 nm fluorescence (AID 1104); conditions: EGFR binding, higher = more signal;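 note: score merges 667 nm emission intensity with spot signal to noise over triplicate slides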
[18] = target: Follistatin-related protein 3 (Homo sapiens) (UniProt O95633); assay: FSTL3 binders on small-molecule microarrays, primary screen, biochemical, small-molecule microarray, 635 nm fluorescence (AID 1105); conditions: FSTL3 binding, higher = more signal;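 note: score merges emission near 667 nm and signal to noise per printed spot across three slides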
[19] = target: Dickkopf-related protein 1 (Homo sapiens) (UniProt O94907); assay: DKK1 binders on small-molecule microarrays, primary screen, biochemical, small-molecule microarray, 635 nm fluorescence scan (AID 1106); conditions: DKK1 binding, higher = more signal;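 note: score merges emission near 667 nm with signal to noise over three replicate slides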
[20] = system: Inhibin beta A chain (activin A); assay: INHBA (activin A) binders on microarrays, primary screen, biochemical, small-molecule microarray, 635 nm fluorescence scan (AID 1107); conditions: small-molecule microarray binding, higher = more signal;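 note: mouse activin A protein probed at 4.33 µg/mL on printed slides; score merges bound-protein fluorescence near 667 nm with spot signal-to-noise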

Sequence of Epidermal growth factor receptor (Homo sapiens) (P00533 whole entry, looked up): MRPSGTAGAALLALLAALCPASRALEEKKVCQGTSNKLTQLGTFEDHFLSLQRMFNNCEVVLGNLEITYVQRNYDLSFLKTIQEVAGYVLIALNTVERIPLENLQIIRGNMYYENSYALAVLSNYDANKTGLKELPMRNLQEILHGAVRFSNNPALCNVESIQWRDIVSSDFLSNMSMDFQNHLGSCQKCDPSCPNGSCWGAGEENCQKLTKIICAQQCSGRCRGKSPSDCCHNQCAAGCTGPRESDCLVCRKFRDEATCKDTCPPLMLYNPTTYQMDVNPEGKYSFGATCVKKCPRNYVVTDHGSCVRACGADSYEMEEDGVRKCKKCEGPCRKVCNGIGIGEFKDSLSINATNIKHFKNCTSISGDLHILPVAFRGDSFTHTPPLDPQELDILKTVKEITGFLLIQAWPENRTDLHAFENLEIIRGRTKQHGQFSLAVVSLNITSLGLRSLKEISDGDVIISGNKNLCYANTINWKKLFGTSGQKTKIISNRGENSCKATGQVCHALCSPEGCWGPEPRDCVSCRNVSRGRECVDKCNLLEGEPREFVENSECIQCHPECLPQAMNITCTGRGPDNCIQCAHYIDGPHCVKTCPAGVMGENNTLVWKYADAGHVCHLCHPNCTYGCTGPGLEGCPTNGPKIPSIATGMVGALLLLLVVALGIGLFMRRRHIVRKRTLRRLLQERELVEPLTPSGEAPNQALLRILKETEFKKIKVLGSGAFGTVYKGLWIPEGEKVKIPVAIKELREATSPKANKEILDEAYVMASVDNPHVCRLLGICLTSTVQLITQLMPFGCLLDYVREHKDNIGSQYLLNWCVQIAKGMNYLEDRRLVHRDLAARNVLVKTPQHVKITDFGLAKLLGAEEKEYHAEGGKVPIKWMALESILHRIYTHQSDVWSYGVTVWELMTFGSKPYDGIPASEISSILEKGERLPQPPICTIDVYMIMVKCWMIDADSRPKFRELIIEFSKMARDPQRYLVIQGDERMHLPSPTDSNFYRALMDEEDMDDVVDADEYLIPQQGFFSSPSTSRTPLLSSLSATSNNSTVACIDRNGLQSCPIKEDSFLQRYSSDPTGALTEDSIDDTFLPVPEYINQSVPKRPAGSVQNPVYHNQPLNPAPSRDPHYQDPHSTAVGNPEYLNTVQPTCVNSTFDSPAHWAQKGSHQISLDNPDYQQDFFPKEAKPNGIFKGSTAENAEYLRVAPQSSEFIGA
Sequence of Fibroblast growth factor 10 (Homo sapiens) (O15520 whole entry, looked up): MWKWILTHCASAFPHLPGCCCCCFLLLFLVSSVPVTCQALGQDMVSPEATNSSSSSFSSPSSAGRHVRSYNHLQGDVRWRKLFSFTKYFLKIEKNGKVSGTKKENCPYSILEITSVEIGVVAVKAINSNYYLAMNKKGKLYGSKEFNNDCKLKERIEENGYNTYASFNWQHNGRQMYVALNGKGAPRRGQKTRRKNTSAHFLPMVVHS
Sequence of Torsin-1A-interacting protein 2 (Homo sapiens) (Q8NFQ8 whole entry, looked up): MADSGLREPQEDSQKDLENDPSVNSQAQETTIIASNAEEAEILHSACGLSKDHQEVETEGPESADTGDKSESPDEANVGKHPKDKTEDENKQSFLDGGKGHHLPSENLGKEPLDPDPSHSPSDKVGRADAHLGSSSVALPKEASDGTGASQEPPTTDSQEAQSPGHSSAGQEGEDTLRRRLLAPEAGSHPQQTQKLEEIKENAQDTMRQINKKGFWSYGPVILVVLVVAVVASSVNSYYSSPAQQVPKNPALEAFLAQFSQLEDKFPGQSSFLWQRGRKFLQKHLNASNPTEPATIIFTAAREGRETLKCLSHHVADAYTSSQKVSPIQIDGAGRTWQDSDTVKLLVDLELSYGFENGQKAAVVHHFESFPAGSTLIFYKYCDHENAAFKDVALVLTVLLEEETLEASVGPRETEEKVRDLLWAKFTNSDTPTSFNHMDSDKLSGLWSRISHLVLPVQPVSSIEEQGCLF
Sequence of Follistatin-related protein 3 (Homo sapiens) (O95633 whole entry, looked up): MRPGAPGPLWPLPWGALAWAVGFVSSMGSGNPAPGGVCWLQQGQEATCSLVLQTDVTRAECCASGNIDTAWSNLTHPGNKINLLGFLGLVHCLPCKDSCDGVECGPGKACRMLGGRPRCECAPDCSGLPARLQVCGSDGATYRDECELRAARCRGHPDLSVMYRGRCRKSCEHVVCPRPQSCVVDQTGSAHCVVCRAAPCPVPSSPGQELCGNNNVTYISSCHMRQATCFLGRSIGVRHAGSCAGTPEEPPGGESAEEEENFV
Sequence of Neurogenic locus notch homolog protein 3 (Homo sapiens) (Q9UM47 whole entry, looked up): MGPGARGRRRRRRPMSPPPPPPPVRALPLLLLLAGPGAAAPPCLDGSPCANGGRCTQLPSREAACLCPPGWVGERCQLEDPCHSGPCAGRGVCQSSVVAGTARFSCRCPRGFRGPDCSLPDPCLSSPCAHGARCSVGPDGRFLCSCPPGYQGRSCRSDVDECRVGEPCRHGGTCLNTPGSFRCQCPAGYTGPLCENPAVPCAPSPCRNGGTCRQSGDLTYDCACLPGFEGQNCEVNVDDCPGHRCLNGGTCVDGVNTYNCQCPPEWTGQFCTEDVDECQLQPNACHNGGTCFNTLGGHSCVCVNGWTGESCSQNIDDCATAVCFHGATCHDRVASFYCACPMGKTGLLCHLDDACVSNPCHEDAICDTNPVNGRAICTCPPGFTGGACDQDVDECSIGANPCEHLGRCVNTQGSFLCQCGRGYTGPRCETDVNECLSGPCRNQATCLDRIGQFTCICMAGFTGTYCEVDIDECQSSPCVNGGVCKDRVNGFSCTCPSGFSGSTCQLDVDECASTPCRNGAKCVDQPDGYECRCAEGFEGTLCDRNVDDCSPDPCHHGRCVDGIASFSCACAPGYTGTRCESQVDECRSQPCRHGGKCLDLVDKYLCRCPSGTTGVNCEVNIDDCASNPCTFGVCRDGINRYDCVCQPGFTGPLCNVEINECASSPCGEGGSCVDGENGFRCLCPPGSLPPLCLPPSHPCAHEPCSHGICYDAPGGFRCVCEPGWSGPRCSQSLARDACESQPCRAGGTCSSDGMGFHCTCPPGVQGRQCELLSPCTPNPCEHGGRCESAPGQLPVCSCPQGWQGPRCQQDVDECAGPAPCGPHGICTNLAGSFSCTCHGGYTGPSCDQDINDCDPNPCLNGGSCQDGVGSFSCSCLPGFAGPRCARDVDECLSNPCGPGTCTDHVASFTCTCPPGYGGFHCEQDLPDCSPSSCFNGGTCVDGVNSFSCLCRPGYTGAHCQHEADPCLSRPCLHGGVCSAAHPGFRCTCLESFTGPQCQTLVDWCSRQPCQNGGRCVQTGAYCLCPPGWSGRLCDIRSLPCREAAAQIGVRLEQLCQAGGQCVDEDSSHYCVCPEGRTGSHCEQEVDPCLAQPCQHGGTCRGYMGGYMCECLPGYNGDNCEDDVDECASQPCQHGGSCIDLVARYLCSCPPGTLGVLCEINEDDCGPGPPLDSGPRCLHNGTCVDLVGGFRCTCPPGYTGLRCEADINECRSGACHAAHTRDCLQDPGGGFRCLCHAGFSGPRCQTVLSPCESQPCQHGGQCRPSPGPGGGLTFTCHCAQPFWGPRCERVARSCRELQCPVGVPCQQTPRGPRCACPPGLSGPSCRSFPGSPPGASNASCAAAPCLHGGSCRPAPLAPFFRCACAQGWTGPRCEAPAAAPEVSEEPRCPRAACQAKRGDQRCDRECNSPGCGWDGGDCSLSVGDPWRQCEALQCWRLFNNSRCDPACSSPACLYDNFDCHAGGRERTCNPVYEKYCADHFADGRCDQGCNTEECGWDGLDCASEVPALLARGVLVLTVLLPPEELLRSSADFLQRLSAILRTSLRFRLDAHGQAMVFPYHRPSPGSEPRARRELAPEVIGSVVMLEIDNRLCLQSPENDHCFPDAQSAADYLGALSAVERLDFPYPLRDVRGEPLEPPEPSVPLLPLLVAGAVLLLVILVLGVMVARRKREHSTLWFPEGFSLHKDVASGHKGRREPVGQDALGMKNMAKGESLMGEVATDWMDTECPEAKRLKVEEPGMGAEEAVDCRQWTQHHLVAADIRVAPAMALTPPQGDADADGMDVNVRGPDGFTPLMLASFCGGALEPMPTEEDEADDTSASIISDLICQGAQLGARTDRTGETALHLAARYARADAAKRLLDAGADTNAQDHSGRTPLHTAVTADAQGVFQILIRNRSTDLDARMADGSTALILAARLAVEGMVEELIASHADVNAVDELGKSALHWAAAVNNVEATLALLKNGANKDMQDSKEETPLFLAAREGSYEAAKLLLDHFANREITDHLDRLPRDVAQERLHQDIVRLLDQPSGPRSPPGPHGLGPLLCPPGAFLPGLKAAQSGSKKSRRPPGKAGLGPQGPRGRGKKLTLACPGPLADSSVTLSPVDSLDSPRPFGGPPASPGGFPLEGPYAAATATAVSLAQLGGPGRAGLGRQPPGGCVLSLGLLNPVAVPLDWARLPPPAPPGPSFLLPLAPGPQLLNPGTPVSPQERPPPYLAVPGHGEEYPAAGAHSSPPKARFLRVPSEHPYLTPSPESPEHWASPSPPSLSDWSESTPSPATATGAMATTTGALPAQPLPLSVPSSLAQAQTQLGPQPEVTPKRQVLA
Sequence of Dickkopf-related protein 1 (Homo sapiens) (O94907 whole entry, looked up): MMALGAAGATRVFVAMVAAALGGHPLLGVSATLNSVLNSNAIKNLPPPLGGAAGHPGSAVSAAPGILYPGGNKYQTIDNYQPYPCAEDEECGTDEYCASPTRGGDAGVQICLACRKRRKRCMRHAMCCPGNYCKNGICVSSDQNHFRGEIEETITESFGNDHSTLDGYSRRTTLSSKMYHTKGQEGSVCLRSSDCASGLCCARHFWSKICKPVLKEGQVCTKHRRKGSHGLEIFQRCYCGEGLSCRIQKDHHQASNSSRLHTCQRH

Row | SMILES | composite z-score [1] | z-score [2] | z-score [3] | z-score [4] | composite z-score [5] | z-score [6] | composite z-score [7] | composite z-score [8] | composite z-score [9] | composite z-score [10] | composite z-score [11] | composite z-score [12] | composite z-score [13] | z-score [14] | composite z-score [15] | composite z-score [16] | composite z-score [17] | composite z-score [18] | composite z-score [19] | composite z-score [20]
1 | COC(=O)C1=C(C)N(Cc2ccccc2)C2=C(C(=O)c3ccccc3)[C@H](c3ccccc3)[C@@](O)(C(=O)OC)C(=O)N2[C@@H]1c1ccccc1 | 0.518 and 0.722 | 0.504 (inactive) and 0.653 (inactive) | -0.413 (inactive) and -0.0902 (inactive) | 34.6 (active) and 0.863 (inactive) | 0.886 and 0.23 | 0.591 (inactive) and 0.311 (inactive) | 0.0039 and -0.115 | 0.495 and 0.653 | 0.858 and 0.808 | 0.127 and -0.123 | 0.419 and 0.36 | -0.0581 and -0.208 | -0.178 and -0.433 | -1.7 (inactive) and 0.839 (inactive) | 0.654 and 0.495 | 0.739 and 0.519 | 0.392 and 0.353 | 0.626 and 0.53 | 0.638 and 0.349 | -0.0471 and -0.0052
2 | COC(=O)C1=C(C)N(Cc2ccccc2)[C@]23O[C@](C(=O)OC)(C(=O)N2[C@@H]1c1ccccc1)[C@@H](C(=O)OC)[C@H]3C(=O)OC | -0.584 and 0.5 | 0.464 (inactive) and 0.457 (inactive) | -0.0252 (inactive) and -0.671 (inactive) | 0.667 (inactive) and 0.334 (inactive) | 0.19 and 0.0032 | 0.305 (inactive) and 0.28 (inactive) | -0.277 and -0.259 | -0.803 and 0.77 | -1.21 and 0.287 | -0.173 and -0.115 | -0.16 and 0.25 | -0.188 and -0.2 | -0.248 and -0.593 | -0.259 (inactive) and 0.0138 (inactive) | 0.393 and 0.372 | -0.969 and 0.317 | -0.574 and 0.608 | -1.14 and 0.664 | -0.0647 and 0.549 | 0.59 and 0.153
3 | CCOC(=O)[C@@H]1CC=C2CC1C(=O)N1CCC[C@@H]1[C@H]2O[Si](C)(C)C(C)(C)C (stereo not given in full) | -0.884 and -1.29 | -0.541 (inactive) and -2.68 (inactive) | -1.43 (inactive) and -19.5 (active) | 0.119 (inactive) and -1.52 (inactive) | -0.664 and -0.302 | -0.988 (inactive) and -0.253 (inactive) | -0.0807 and -0.347 | -0.462 and -0.414 | -0.529 and -2.04 | -0.218 and -0.273 | -0.632 and -0.617 | -0.0776 and -0.228 | -0.0464 and -0.898 | 0.474 (inactive) and 0.337 (inactive) | -0.182 and -1.24 | -0.0945 and -1.32 | -0.762 and -0.649 | -0.552 and -0.744 | 0.055 and -0.0246 | 0.401 and 0.933
4 | CO[C@H]1COC(=O)CC=C[C@@H](C)COC(=O)[C@@H](OCc2ccccc2)C=C[C@@H]1C | 1.47 | -0.744 (inactive) | -1.31 (inactive) | -0.855 (inactive) | -0.404 | 0.973 (inactive) | -0.353 | 2.02 | -0.294 | -0.135 | 0.661 | -0.533 | -1.54 | 0.19 (inactive) | 0.241 | 1.1 | 0.831 | 1.32 | 0.644 | 1.57
5 | COc1ccc(-c2ccc3c(n2)CCCN3CC(O)CN2CCCc3nc(-c4ccc(Br)cc4)ccc32)cc1 (stereo not given) | 1.47 and -0.0348 | 0.0467 (inactive) and -0.621 (inactive) | -0.665 (inactive) and 0.124 (inactive) | -2.52 (inactive) and -1.64 (inactive) | 1.24 and 0.778 | 0.0393 (inactive) and 0.816 (inactive) | 0.351 and 0.141 | 0.348 and 0.245 | 0.877 and 0.491 | 0.181 and 0.106 | 1.01 and 0.727 | 0.507 and 0.293 | 0.0498 and 0.803 | 0.0317 (inactive) and -0.356 (inactive) | 0.829 and 0.6 | 0.682 and 0.382 | 0.476 and 0.459 | 0.868 and 0.601 | 0.372 and 0.291 | 1.33 and -1.05
6 | C=CC[C@@H](O)c1ccc(OCCO)cc1 | 0.347 and -0.516 | -2.53 (inactive) and -2.22 (inactive) | -10.4 (active) and -1.63 (inactive) | -0.121 (inactive) and -0.238 (inactive) | -0.821 and -0.479 | 0.638 (inactive) and 0.664 (inactive) | 0.0698 and 0.066 | 0.29 and -0.934 | -1.03 and -0.668 | -0.272 and -0.305 | 0.153 and 0.572 | -0.458 and -0.292 | 0.644 and 0.889 | -1.87 (inactive) and -2.09 (inactive) | -0.906 and -0.929 | 0.512 and -0.567 | -0.798 and -1.61 | 0.132 and -0.565 | -0.751 and -1.58 | -0.911 and -1.46
7 | C=C[C@@H](C)[C@@H](O)c1ccc(OCCO)cc1 | -0.851 and 0.0376 | 0.0436 (inactive) and -2.75 (inactive) | 0.162 (inactive) and -0.815 (inactive) | -0.607 (inactive) and 0.262 (inactive) | -1.11 and -0.508 | -0.0921 (inactive) and 1.12 (inactive) | 0.0893 and 0.2 | -1.72 and -1.7 | -0.574 and -0.377 | -0.397 and -0.374 | 0.886 and 1.38 | -0.265 and -0.238 | 1.09 and 0.349 | 0.26 (inactive) and -1.46 (inactive) | -1.75 and -1.12 | -0.736 and -0.659 | -2.13 and -2.11 | -1.25 and -1.05 | -2.51 and -1.8 | -3.81 and -0.988
8 | COc1ccc(COC(=O)NN=C2C[C@@H](O)[C@@H](O)[C@@H]3[C@@H]4C(=O)N(C(C)(C)C)C(=O)[C@@H]4CC[C@H]23)cc1 | 1.28 | -1.76 (inactive) | -1.05 (inactive) | -0.715 (inactive) | 2.14 | -0.0531 (inactive) | -0.277 | 0.468 | 0.469 | -0.132 | 0.871 | -0.325 | -0.25 | -0.544 (inactive) | 0.589 | 0.241 | -0.0313 | 0.121 | -0.116 | -0.786
